Among the data in ChEMBL document CHEMBL3988442, “University of Dundee, Small-Polar-MMV Screening Library” (2021) are PXC50 values, retold here.

The experiment has as its target T1, Methionyl-tRNA synthetase, putative (Leishmania donovani (strain BPK282A1)) (UniProt E9BF75).
T1 sequence (whole entry): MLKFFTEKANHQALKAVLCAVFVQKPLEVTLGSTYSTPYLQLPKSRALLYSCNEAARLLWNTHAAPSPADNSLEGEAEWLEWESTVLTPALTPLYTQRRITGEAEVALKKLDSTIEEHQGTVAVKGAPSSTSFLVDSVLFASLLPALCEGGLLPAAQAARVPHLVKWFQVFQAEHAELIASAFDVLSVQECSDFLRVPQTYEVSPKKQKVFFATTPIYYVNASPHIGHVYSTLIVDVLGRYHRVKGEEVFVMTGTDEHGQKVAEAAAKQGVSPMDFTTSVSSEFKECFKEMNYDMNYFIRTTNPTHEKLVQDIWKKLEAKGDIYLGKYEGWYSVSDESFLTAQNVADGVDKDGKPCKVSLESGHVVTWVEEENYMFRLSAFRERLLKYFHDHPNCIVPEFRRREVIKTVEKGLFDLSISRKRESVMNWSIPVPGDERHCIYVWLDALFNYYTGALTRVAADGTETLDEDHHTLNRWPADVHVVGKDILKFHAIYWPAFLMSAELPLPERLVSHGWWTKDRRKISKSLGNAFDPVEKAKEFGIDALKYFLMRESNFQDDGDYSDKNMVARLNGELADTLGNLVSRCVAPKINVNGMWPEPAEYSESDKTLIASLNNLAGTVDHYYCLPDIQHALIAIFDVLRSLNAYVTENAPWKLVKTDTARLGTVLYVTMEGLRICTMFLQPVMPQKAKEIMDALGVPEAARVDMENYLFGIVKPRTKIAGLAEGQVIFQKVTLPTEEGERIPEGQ
The experiment in a line: Leishmania donovani Methionine tRNA synthetase (LdMetRS):v7. Dose response assay. The class given is functional. On the set-up: conc 80 nM, time 150 minutes.

`CN1CCC(CNCc2cc(Cl)cc(Cl)c2)CC1` displayed a PXC50 (MAX_EFFECT 8.986615679) of under 2.7.

`O=C1CN(c2nc(-c3cccnc3)nc3sc4c(c23)CCCC4)CCN1`: the PXC50 was under 4 (MAX_EFFECT 24.0) and under 4 (MAX_EFFECT 26.98412698). Regarding `Cc1nc(N2CCN(C(=O)C3CC3)CC2)c2c3c(sc2n1)CC(C)CC3` (centres undefined), the PXC50 is under 4 (MAX_EFFECT 43.2160804) and under 4 (MAX_EFFECT 47.91154791). For the molecule `O=C(c1ccc2ccc(N3CCN(CC4CC4)CC3)n2c1)N1CCCO1`, the PXC50 runs as follows: (MAX_EFFECT 19.44444444) under 4; (MAX_EFFECT 22.0657277) under 4. Consider `Cc1nc(N2CCNC(=O)CC2C)c2c(CC(C)C)csc2n1` (centres undefined), for which the PXC50 is, setting by setting: (MAX_EFFECT 4.918032787) under 4; (MAX_EFFECT 7.486631016) under 4.

In the case of `COc1cc2ccc(N3CCN(S(C)(=O)=O)CC3)n2cc1C(=O)NC1CCCC1`, the PXC50 came out at 4.71 (BOTTOM 1.185639049, HILLSLOPE 1.624291099, MAX_EFFECT 57.89473684, TOP 63.90970976) and 4.35 (BOTTOM -1.038445777, HILLSLOPE 1.129445656, MAX_EFFECT 51.04166667, TOP 100.0). For the molecule `CN(C)CCNC(=O)c1ccc2ccc(N3CCN(S(C)(=O)=O)CC3)n2c1`, the PXC50 was 4.84 (BOTTOM 0.033, HILLSLOPE 2.605738827, MAX_EFFECT 55.98086124, TOP 56.52145989) and 4.75 (BOTTOM -2.072944034, HILLSLOPE 2.61914663, MAX_EFFECT 60.32906764, TOP 62.06864911). `O=C(O)C1CCCN1c1nc(-c2ccc(Cl)cc2)cc(C(F)(F)F)n1` (centres undefined) displayed a PXC50 (MAX_EFFECT 7.310704961) of under 4 and a PXC50 (MAX_EFFECT 9.138381201) of under 4.

On to `COc1ccc(-c2cc(C(F)(F)F)nc(N3CCN(C)CC3)n2)cc1`, for which the PXC50 was under 4 (MAX_EFFECT 16.41414141) and under 4 (MAX_EFFECT 20.40816327). As for `CCOC(=O)c1cnn(-c2nc(C)nc3sc4c(c23)CCC(C)C4)c1N` (centres undefined), the PXC50 is, setting by setting: (MAX_EFFECT 8.465608466) under 4; (MAX_EFFECT 9.066666667) under 4. For `CN(CCO)c1nc(-c2ccsc2)nc2sc3c(c12)CCCC3`, the PXC50 by setting is: (MAX_EFFECT 26.13333333) under 4; (MAX_EFFECT 28.04232804) under 4. For `CCNc1nc(-c2ccc(CC)cc2)cc(C(F)(F)F)n1`, the PXC50 (MAX_EFFECT 8.510638298) was under 4 and the PXC50 (MAX_EFFECT 9.32642487) was under 4. Consider `Cc1sc2nc(-c3cccs3)nc(N(C)CC(=O)NC3CC3)c2c1C`, for which the PXC50 is, setting by setting: (MAX_EFFECT 6.361323155) under 4; (MAX_EFFECT 7.808564232) under 4. For the molecule `Nc1noc2ccc(-c3cnc4ccc(Cl)nn34)cc12`, the PXC50 (MAX_EFFECT 1.526717557) is under 4 and the PXC50 (MAX_EFFECT 4.824561404) was under 4.

`O=c1nc(NCCCNCc2cc(Br)cc(Br)c2)[nH]c2ccsc12` yielded a PXC50 (BOTTOM 2.299047881, HILLSLOPE 2.649797199, MAX_EFFECT 103.7296037, TOP 100.0081261) of 6.16 and a PXC50 (BOTTOM 10.20336465, HILLSLOPE 2.013529983, MAX_EFFECT 101.8604651, TOP 99.90152213) of 6.19. In the case of `OC1CN(c2nc(C3CC3)nc3sc4c(c23)CCCC4)C1`, the PXC50 runs as follows: (MAX_EFFECT 6.914893617) under 4; (MAX_EFFECT 8.808290155) under 4. For `Cc1nc(NC(CC(C)C)C(=O)O)c2c3c(sc2n1)CCCC3` (centres undefined), the PXC50 is under 4 (MAX_EFFECT 16.83673469) and under 4 (MAX_EFFECT 16.91919192).

For the molecule `CS(=O)(=O)N1CCN(c2ccc3ccc(C(=O)NCCO)cn23)CC1`, the PXC50 (MAX_EFFECT 34.44976077) was under 4 and the PXC50 (MAX_EFFECT 46.06946984) is under 4. Regarding `NCc1ccc(Cl)cc1Cl`, the PXC50 runs as follows: (MAX_EFFECT 13.60691145) under 3; (MAX_EFFECT 15.77946768) under 3. Consider `CN(C)C(=O)CNC(=O)c1ccc2ccc(N(C)CC3CC3)n2c1`, for which the PXC50 is, setting by setting: (MAX_EFFECT 21.76870748) under 4; (MAX_EFFECT 29.90654206) under 4. Turning to `Cc1ccc(-c2cc(C(F)(F)F)nc(NCCN(C)C)n2)cc1`, the PXC50 reads like this: (MAX_EFFECT 8.163265306) under 4; (MAX_EFFECT 8.333333333) under 4. For the molecule `Cc1ccc(-c2ncc(CNc3cnccc3CO)s2)cc1`, the PXC50 (MAX_EFFECT 7.042253521) was under 4 and the PXC50 (MAX_EFFECT 10.18518519) is under 4. On to `COc1ccc(NC[C@@H](N)CC(C)C)c(Oc2ccc(Cl)cc2)n1`, for which the PXC50 reads like this: (MAX_EFFECT 6.560636183) under 4; (MAX_EFFECT 6.651376147) under 4.

Regarding `CCc1nc(NC(C(=O)O)C(C)C)c2cc(CC)sc2n1` (centres undefined), the PXC50 was under 4 (MAX_EFFECT 9.289617486) and under 4 (MAX_EFFECT 12.29946524). On to `Cc1nc(NCc2cccnc2)c2c3c(sc2n1)CC(C)CC3` (centres undefined), for which the PXC50 is under 4 (MAX_EFFECT 20.10178117) and under 4 (MAX_EFFECT 27.4559194).

The molecule `Cc1nc(NCC(=O)O)c2cc(-c3ccccc3)sc2n1` yielded a PXC50 (MAX_EFFECT 8.533333333) of under 4 and a PXC50 (MAX_EFFECT 10.58201058) of under 4. As to `CS(=O)(=O)N1CCN(c2ccc3ccc(C(=O)NCCn4cccn4)cn23)CC1`, the PXC50 is, setting by setting: (BOTTOM 1.569537618, HILLSLOPE 2.334941078, MAX_EFFECT 65.07177033, TOP 65.29640188) 4.95; (BOTTOM 7.030389685, HILLSLOPE 2.531896239, MAX_EFFECT 68.73857404, TOP 69.44063033) 4.79. On to `Oc1c(Cl)cc(Cl)cc1CNc1nccs1`, for which the PXC50 is, setting by setting: (MAX_EFFECT 15.39923954) under 3; (MAX_EFFECT 20.51835853) under 3.

In the case of `COCc1nc(N(C)CC(=O)N(C)C)c2c(-c3ccccc3)csc2n1`, the PXC50 (MAX_EFFECT 3.778337531) is under 4 and the PXC50 (MAX_EFFECT 3.816793893) was under 4. In the case of `Cc1nc(N(C)CC(=O)NC2CC2)c2c3c(sc2n1)CCCC3`, the PXC50 runs as follows: (MAX_EFFECT 4.761904762) under 4; (MAX_EFFECT 5.333333333) under 4.
